# From PubChem BioAssay AID624296 (National Center for Advancing Translational Sciences (NCATS), 2012)
# Screen size: about 350,000 compounds; about 9,900 (2.8%) were called active. Entries that show only a call come without a potency. Not shown: some 15% with an inconclusive outcome. Calls come from the whole dose curve; as a rule, active = well fitted activation curve with a large enough effect; inconclusive = small, poorly fitted or top-dose-only effect; inactive = no such curve, though single readings can be large or run the other way. The full list was thinned out, with actives kept by preference.
# Assay: A quantitative high throughput screen for small molecules that induce DNA re-replication in MCF 10a normal breast cells. Note: nearly all actives have a fitted effect of over 50% in size.
# Conditions: MCF 10A DNA re-replication, Hoechst nuclear intensity, 48 h; series mostly up to 46.1 µM
# Potency is the fitted concentration of half-maximal effect.
row,SMILES,Potency
1,Cc1cc(C)n(-c2ccc(Cl)c(C(=O)O)n2)n1,inactive
2,O=C(CCCCCCCC(=O)N1CCCCC1)N1CCCCC1,inactive
3,CCCOc1ccc(C(=O)CCC(=O)OC(C)C(=O)Nc2ccc(NC(C)=O)cc2)cc1 (stereo unspecified),inactive
4,O=C(COC(=O)c1cccnc1Cl)NC(=O)NC1CCCCC1,inactive
5,CCOC(=O)C1=CN(Cc2ccc(Br)cc2)S(=O)(=O)N(C)C1C (stereo unspecified),inactive
6,O=c1c(Cl)c(NC2CC2)cnn1-c1ccccc1,inactive
7,CCOC(=O)CSc1nnc(NC(=O)c2cccc(S(=O)(=O)N3CCCC3)c2)s1,inactive
8,CCOC(=O)C1CCCN(C(=O)C2CCN(S(=O)(=O)c3ccc(Cl)c(C(F)(F)F)c3)CC2)C1 (stereo unspecified),inactive
9,Cc1cccc(NC(=O)C2CCCN2S(=O)(=O)c2ccc(F)cc2)c1C (stereo unspecified),inactive
10,COc1ccc2oc(C(=O)NCc3ccco3)c(C)c2c1,inactive
11,CCCCn1c(=S)[nH]c2ccccc2c1=O,inactive
12,CC(Sc1ccccc1F)C(=O)Nc1cccc(S(=O)(=O)N2CCOCC2)c1 (stereo unspecified),inactive
13,C[C@H](NC(=O)OC(C)(C)C)c1nnc(SCC(N)=O)o1,inactive
14,Cc1ccc(O)c(NC(=S)NC(=O)COc2ccc(Br)cc2)c1,20.6 µM (active)
15,CCOC(=O)/C(=C\c1ccc([N+](=O)[O-])cc1)C(=O)c1cc(C(C)=O)c(Nc2ccccc2)s1,1.46 µM (active)
16,CCN1C[C@@H]2[C@@H]3C(=O)N(Cc4ccccc4)C(=O)[C@@H]3[C@](C)(C1=O)N2C(=O)c1ccc(C(C)(C)C)cc1,inactive

row,SMILES,Potency
1,CCCN(CCC)S(=O)(=O)c1cc2c(cc1Br)CCN2C(=O)CC,18.4 µM (active)
2,O=C(CCN1CCCCC1)N=Nc1c(O)[nH]c2ccccc12,3.66 µM (active)
3,CS(=O)(=O)Nc1ccc(C2=NN(S(C)(=O)=O)C(c3cccs3)C2)cc1 (stereo unspecified),inactive
4,CCN(CC)c1ccc(NC(=O)c2ccc(Cl)nc2)cc1,5.8 µM (active)
5,Cc1ccc2nc(N3CCN(C(=O)c4ccco4)CC3)sc2c1,inactive
6,NC(=O)C1(Nc2ccc([N+](=O)[O-])cc2)CCCC1,inactive
7,CC(C)COc1ccc(C(=O)NNC(=O)CCC(=O)c2cccs2)cc1,inactive
8,COc1ccc(CN(C)C(=O)Cc2c[nH]c3ccccc23)c(OC)c1OC,inactive
9,COc1ccc(CNC(=O)COC(=O)c2sccc2C)cc1OC,inactive
10,O=C(c1cn(-c2ccccc2)nc1-c1cc2ccccc2oc1=O)N1CCOCC1,inactive
11,CC(C)=CCc1c(O)c(CC=C(C)C)c2occ(-c3ccc(O)cc3)c(=O)c2c1O,9.2 µM (active)
12,CCC(C)NC(=O)c1ccc(NC(=O)CC2SC(N3CCCCC3)=NC2=O)cc1 (stereo unspecified),inactive
13,C[C@H](NS(=O)(=O)c1ccc(Cl)cc1)C(=O)OCC(=O)N1CCOCC1,inactive
14,CCOc1cccc(-n2nnnc2-c2ccc(OC)cc2)c1,6.51 µM (active)
15,CCC(=O)c1ccc(OCC(=O)N(CC)CC2COc3ccccc3O2)cc1 (stereo unspecified),inactive
